# SENP8 block-1 – blocks human SENP8 cleavage of Nedd8 substrate; 360,000 compounds, 0.64% hits; AID 602440; recombinant SENP8, Nedd8 substrate fluorescence; inhibition, % at 20 µM; in the data active = inhibition mostly above about 40%, no sharp cut-off; inactive = mostly below about 27%
# Target sequence (Q96LD8 whole entry, looked up): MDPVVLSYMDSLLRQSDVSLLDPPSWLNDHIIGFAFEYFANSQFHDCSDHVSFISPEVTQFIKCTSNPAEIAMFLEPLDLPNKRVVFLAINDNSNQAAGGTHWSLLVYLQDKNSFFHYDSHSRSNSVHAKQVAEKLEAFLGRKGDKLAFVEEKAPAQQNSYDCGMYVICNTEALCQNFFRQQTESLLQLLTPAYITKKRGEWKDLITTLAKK
# PPC-1+TRAIL kill – PPC-1 cancer cell killing with TRAIL present. PPC-1 cells + TRAIL, ATPLite viability luminescence. cell killing (% activity), % at 4 µM or 5 µM. 220,000 compounds, 0.41% hits;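 active = cell killing above 50% in the first pass at 4 µM, then a duplicate retest at 5 µM averaging 50% or more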;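 also: plate controls were cells with TRAIL plus DMSO for no effect and medium-only wells lacking cells for full effect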
# SENP7 inh – SENP7 protease inhibition; Q9BQF6; recombinant SENP7, Z-RLRGG-aminoluciferin luminescence, 40 min; inhibition, % at 5 µM; 330,000 compounds, 1.5% hits; AID 434973;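 active = inhibition above about 50% at the single test dose, limit read from the data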;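 also: plate controls were DMSO with enzyme for no effect and no enzyme buffer wells for full effect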
# SENP6 inh – SENP6 protease inhibition | Q9GZR1 | Recombinant SENP6 catalytic domain, aminoluciferin luminescence | inhibition, % at 10 µM | 330,000 compounds, 1.8% hits;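 active = inhibition above about 50% at the single tested dose, limit read from the data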;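 also: plate controls were DMSO wells with enzyme for no effect and DMSO wells lacking enzyme for full effect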
# SENP8 block-2 – blocks the human protease SENP8. AID 2540. purified SENP8, Z-RLRGG-aminoluciferin cleavage, luminescence. Q96LD8. 330,000 compounds, 1.2% hits. inhibition, % at 10 µM; in the data active = inhibition above about 50%
# TRAIL sens C8 – caspase-8 TRAIL sensitization; NB7+C8 cells + TRAIL, ATPlite viability luminescence; inhibition (viability loss, TRAIL sensitization), % at 10 µM; 360,000 compounds, 1% hits;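 active = compounds causing at least 50% loss of cell viability in the single-dose screen, relative to plate controls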
# SENP8 conf – human SENP8 inhibition, confirmed | shares compounds with SENP7 inh | Recombinant SENP8, Z-RLRGG-aminoluciferin luminescence, 60 min | inhibition, % at 12.5 µM | 6,200 compounds, 40% hits | AID 488912;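 active = mean inhibition across replicates above about 50%, limit read from the data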
# SENP6 conf – confirmation of human SENP6 protease inhibitors. recombinant SENP6, Z-RLRGG-aminoluciferin luminescence. 6,200 compounds, 58% hits. AID 488915. inhibition, % at 12.5 µM. shares compounds with SENP7 inh
# SENP7 confirm – confirmation of human SENP7 protease inhibitors | 6,200 compounds, 69% hits | inhibition, % at 12.5 µM | recombinant SENP7, Z-RLRGG-aminoluciferin luminescence, 40 min | shares compounds with SENP7 inh | AID 488917
# Casp3 SENP sel – inhibits human caspase-3 in SENP selectivity test; shares compounds with SENP7 inh; 6,200 compounds, 60% hits; purified caspase-3, Z-DEVD-aminoluciferin luminescence, 60 min; inhibition, % at 12.5 µM;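 active = mean inhibition above about 50%, limit read from the data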;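 also: plate controls were enzyme with DMSO for no effect and wells without caspase-3 for full effect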
# Target sequence (P42574 28-227 limits assumed): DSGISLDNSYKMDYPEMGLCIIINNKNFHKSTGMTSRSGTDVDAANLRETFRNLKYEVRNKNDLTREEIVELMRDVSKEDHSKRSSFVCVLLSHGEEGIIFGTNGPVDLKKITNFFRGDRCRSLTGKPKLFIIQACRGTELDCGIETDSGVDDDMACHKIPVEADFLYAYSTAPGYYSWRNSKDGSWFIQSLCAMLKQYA
# SENP luc ctr – luminescence interference (SENP counter-screen) | shares compounds with SENP7 inh | AID 488919 | 6,200 compounds, 39% hits | Pre-incubated SENP8/Z-RLRGG-aminoluciferin, luciferase luminescence interference | inhibition, % at 12.5 µM;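 active = mean inhibition above about 50% when retested at one dose, limit read from the data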;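 also: plate controls were DMSO wells with completed reaction for no effect and substrate without enzyme for full effect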
# The depositor's hits bear a star; / = not tested or not shown. Sampled rows, rich in hits. Any-hit rate of the full collection: about 3%.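 The calls were made as follows, unless noted: active = mean inhibition above about 50% in the one-dose retest (limit read from the data); inactive = the rest.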
SMILES,SENP8 block-1,PPC-1+TRAIL kill,SENP7 inh,SENP6 inh,SENP8 block-2,TRAIL sens C8,SENP8 conf,SENP6 conf,SENP7 confirm,Casp3 SENP sel,SENP luc ctr
CC(=O)C[C@H](O)CC(=O)[C@@H]1OC(=O)CCCCCCCCc2ccccc21,13.8,/,-10.3,-7.1,-7.4,-1.4,/,/,/,/,/
Cc1ccc(S(=O)(=O)N2CCCC2C(=O)NCc2ccncc2)cc1 (stereo unspecified),-3.7,/,-5.3,-1.6,-8.8,2.5,/,/,/,/,/
CCOC(=O)c1ccc(-c2ccc(CO)o2)cc1,-271.8,0.0,55.5*,65.4*,29.2,1.3,59.5*,57.2*,86.2*,72.8*,63.8*
N/C(=N\OC(=O)c1ccc(Cl)cc1)c1[nH]ncc1Br,-5.5,-6.9,99.9*,99.9*,96.4*,34.7,97.9*,98.3*,101.2*,97.5*,97.6*
O=C(Nc1ccc(-c2noc(CCc3ccccc3)n2)cc1)c1ccco1,-9.5,5.2,60.2*,78.1*,54.5*,21.1,67.8*,71.0*,89.8*,52.6*,10.5
O=C(NCCc1ccccc1F)C1CCC(=O)N(CCCN2CCCC2=O)C1 (stereo unspecified),0.4,/,2.0,8.8,-8.3,-11.3,/,/,/,/,/
O=C(Nc1ccc2c(c1)OCO2)c1noc2c1CCCC2,5.8,/,81.2*,87.5*,78.2*,22.7,85.4*,86.1*,98.5*,90.6*,13.6
CCOC(=O)/C(=N\Nc1ncnc2ccccc12)c1ccc(OC)cc1,14.6,/,65.2*,77.5*,74.2*,5.3,24.3,70.2*,90.1*,48.1,7.7
CCn1nnnc1NCc1ccc(OCc2c(F)cccc2Cl)c(OC)c1,17.4,14.5,-9.5,10.8,-4.7,-11.3,/,/,/,/,/
CC(C)(C)C(=O)Nc1sc(-c2ccccc2)cc1C(=O)O,-193.5,-4.7,29.7,57.9*,19.2,29.7,39.0,30.5,70.4*,39.9,51.6*
COc1ccccc1Nc1nnc(C)c(=O)[nH]1,8.7,8.0,2.2,-17.1,-11.0,-8.7,/,/,/,/,/
CC(=O)C[C@@H](O)CC(=O)[C@@H]1OC(=O)CCCCCCCCc2ccccc21,17.6,/,-11.5,-9.3,-11.3,-2.4,/,/,/,/,/
C(=N\Nc1nc2ccccc2[nH]1)/c1cccc2nccnc12,11.9,44.7,9.3,-25.3,-10.7,26.3,/,/,/,/,/
Cc1ccc2occ(/C=C/C(=O)O)c(=O)c2c1,-180.7,0.7,32.0,74.1*,33.9,-1.4,64.3*,58.3*,86.1*,58.5*,60.6*
CN(C(=O)CSc1cn(CC(=O)N2CCOCC2)c2ccccc12)c1ccccc1,8.3,/,3.0,0.2,-1.3,-0.6,/,/,/,/,/
CC(C)(C)OC(=O)NCCC(=O)N/N=C/c1cccc2cccnc12,22.0,16.6,7.9,-12.6,-3.4,0.2,/,/,/,/,/
COCCCN1C(=O)C(=O)/C(=C(/O)c2ccc(S(=O)(=O)N3CCCCC3)cc2)C1c1ccc(O)c(OC)c1 (stereo unspecified),11.6,/,0.3,14.5,2.2,-10.8,/,/,/,/,/
Cc1ccc(C(=O)CC(c2cccs2)S(=O)(=O)c2ccc(C)cc2)cc1 (stereo unspecified),29.6,4.7,62.8*,61.9*,-3.9,11.1,7.4,7.7,-4.4,3.6,3.7
CCOC(=O)c1sc(NC(=O)Nc2ccccc2)cc1C,-79.3,60.2*,89.2*,97.8*,81.0*,73.2*,90.7*,90.7*,97.9*,68.5*,71.6*
O=C(Nc1ccc(-c2nc3ccccc3[nH]2)cc1)C1CCCO1 (stereo unspecified),-94.8,20.9,93.2*,87.2*,87.7*,73.0*,92.4*,92.5*,99.3*,96.2*,78.7*
O=C(C[C@@H]1C/C=C\C[C@H](Cc2ccc(F)cc2)C(=O)OC[C@H]2CCCN2C1=O)N[C@H](CO)Cc1ccccc1,19.4,/,-5.6,-8.8,-14.9,2.5,/,/,/,/,/
CC1=CC(c2ccccc2)=Nc2ccc(C)cc2N1,-34.4,31.7,7.7,60.1*,46.1,32.1,55.4*,27.8,66.4*,81.3*,80.1*
CC(=O)NC(c1cccc(F)c1)c1nc(-c2cccs2)cs1 (stereo unspecified),10.2,/,/,/,/,-8.6,/,/,/,/,/
Cc1ccc(-c2nn(-c3ccccc3)cc2C=C2C(=O)CC(C)(C)CC2=O)cc1,24.8,/,3.5,5.0,10.1,-3.6,/,/,/,/,/
O=C(Nc1ccc2c(c1)OCCO2)c1c(Cl)cccc1Cl,17.1,/,/,/,/,-11.4,/,/,/,/,/
SMILES,SENP8 block-1,PPC-1+TRAIL kill,SENP7 inh,SENP6 inh,SENP8 block-2,TRAIL sens C8,SENP8 conf,SENP6 conf,SENP7 confirm,Casp3 SENP sel,SENP luc ctr
CCCCNC(=O)C1(C)CCCCN1C(=O)c1cncc(Br)c1 (stereo unspecified),4.7,/,/,/,/,-9.5,/,/,/,/,/
Cc1ccccc1NC(=O)c1cc2ccccn2n1,-0.3,44.7,66.8*,-4.8,61.7*,27.7,71.9*,70.2*,88.9*,86.8*,73.5*
CC(C)n1cc(/C=N/Nc2ccc(C(=O)O)cc2)c2ccccc21,-285.9,/,61.3*,82.4*,80.0*,-17.0,90.4*,88.6*,96.0*,60.8*,55.0*
COc1ccc(/C=C/C(=O)c2ccccn2)cc1,-21.5,5.6,14.9,27.1,16.8,-1.3,/,/,/,/,/
N#CCC(=O)Nc1nc(-c2ccc3c(c2)OCCO3)cs1,-1.0,12.4,60.5*,89.4*,81.7*,4.3,52.9*,67.4*,88.8*,67.8*,39.8
COc1cc(SC)ccc1C(=O)NCC1CCCCC1,7.6,/,0.1,-44.0,-10.5,10.6,/,/,/,/,/
O=C(O)/C=C/c1ccc2ccccc2n1,12.5,19.5,-0.5,-10.1,-4.1,-0.3,/,/,/,/,/
O=C(N/N=C/c1ccc(O)c([N+](=O)[O-])c1)c1ccncc1,30.9,6.5,48.9,57.3*,19.9,-19.7,38.2,26.5,66.4*,78.6*,15.0
O=C(Nc1ccc2c(c1)OCCO2)c1ccc(Cl)c(Cl)c1,15.5,/,67.3*,76.7*,59.1*,6.4,53.1*,55.3*,92.7*,50.7*,25.9
Cc1cccc(C(=O)O[C@@H]2[C@H](Cc3ccccc3)NS(=O)(=O)[C@H]3C[C@@H]4C=C[C@]23O4)c1,10.8,/,10.8,0.1,4.8,-10.8,/,/,/,/,/
O=C(Nc1ccc2ccccc2n1)c1ccc(Cl)cc1,-0.2,/,72.2*,56.1*,50.2*,30.9,25.3,48.4,58.7*,59.4*,16.1
Cc1ccc(C(=O)Nc2ccc3c(c2)OCCO3)cc1,3.4,/,82.0*,73.5*,72.4*,83.5*,5.4,75.6*,93.7*,87.1*,79.0*
Cc1ccccc1-c1nc2ccccc2c(=O)o1,-29.7,/,/,/,/,-9.3,/,/,/,/,/
